# Assay results from PubChem BioAssay (NCI).
# “And” between values parts separate entries of the source, which are not always exact repeats. Equal values may be shown once. This is part of a sample that, as a whole, favours compounds with a hit. Of some 83,000 tested, about 20% had one in any assay.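 48-hour exposure, single concentration, 96-well plates; percent growth endpoint where 0 means no net growth. Active: below 10.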 Unmarked numbers belong to inactive results. The source made the active and inactive calls.
# System: MDA-MB-468 breast
# Assay: NCI-60 one-dose screen, 48 h (100 = growth as untreated, 0 = no growth, -100 = all killed)
# Details: 10 µM unless noted
row,SMILES,growth
1,C/C=C/C1OCC(CC)C(CCC)O1 (stereo not given),122%
2,COc1cc(OC)c2sc(-c3ccc(-n4cncc4-c4cc(OC)c(OC)c(OC)c4)cc3)nc2c1,43.5%
3,O=c1oc2ccc3ccccc3c2cc1-c1ccnc2[nH]c(=S)[nH]c(=O)c12,97.1%
4,CC/C=C\C[C@H](O)C/C=C1/C(=O)C(Cl)=C[C@@H]1C/C=C\CCCC(=O)OC,-62.1% (active)
5,CCCCCCCCCCCCCCCC[N+]1(C)CCCC1c1cccnc1 (stereo not given),-15.8% (active)
6,CN(C)[C@@H]1C(=O)C(C(N)=O)=C(O)[C@@]2(O)C(=O)C3=C(O)c4c(O)cc(CN5CCc6ccccc6C5)c(Cl)c4C[C@H]3C[C@@H]12,-46.8% (active)
7,Cc1ccc2c(n1)C(=O)C(Cl)=C(Nc1ccccc1C(C)C)C2=O,34.9%
8,C/C(=N/NC(N)=S)c1ccc(C)cc1,23.5%
9,COc1ccc(F)c(F)c1C(=O)c1cnc(NC2CCN(S(C)(=O)=O)CC2)nc1N,-59.4% (active)
10,O=C(O)c1ccc(-n2cc(CNc3cc(F)c(F)c(F)c3)c(-c3ccc(F)cc3)n2)cc1,115%
11,O=C1CC(N2C(=O)/C(=C/C(Cl)=C\c3ccc([N+](=O)[O-])cc3)SC2=S)C(=O)N1c1ccc(Cl)cc1 (stereo not given),-6.24% (active)
12,O=C1CCNC1,107%
13,Cc1c(C)c2c(c(C)c1NC(=O)/C=C\C(=O)O)CCC(C)(CCCC(C)CCCC(C)CCCC(C)C)O2 (stereo not given),-45.3% (active)
14,CNc1cc(-c2cccc(OC(F)(F)F)c2)nc2ccc(N3CCCC3)cc12,-69.7% (active) and -68% (active) and -66.2% (active)
15,CCOc1cc2c(cc1OCC)C(c1cc(OC)c(O)cc1Cl)NCC2 (stereo not given),61.4%
16,OCc1ccccn1,99.9%
17,COc1ccc2c(c1)C(=O)CC(c1ccccc1OC)O2 (stereo not given),92.2%
18,CN1CC[C@@H]2[C@@]3(C)CC[C@H](O)C(C)(C)[C@@H]3CC[C@@]2(C)[C@]2(C)CC[C@@]3(CO)CCC(C)(C)C[C@@H]3C12 (stereo not given in full),62%
19,CCN1C(=O)N(CC)C2SC(N/N=C/C=C/c3ccccc3OC)=NC21 (stereo not given),36.8%
20,COc1ccccc1S(=O)(=O)Nc1ccc2c(c1)CN(C)C(=O)N2,21.1%

row,SMILES,growth
1,CC1=CN2C(=NC3=C(CCCC/C3=C\c3ccccc3)C2c2ccccc2)S1 (stereo not given),116%
2,O=C(CN1CCOCC1)Nc1ccc(-c2nc3ccccc3s2)cc1,-6.69% (active)
3,CN(C)c1nc(-c2ccco2)n2nc(-c3ccco3)cc2n1,-22.1% (active)
4,CCCS(=O)(=O)c1nc(NC2CC2)cc(-c2ccc3c(ccn3C3CC(C)(C)NC(C)(C)C3)c2)n1,-72.4% (active)
5,CCNc1nc2cc(Nc3ccnc4cc(Cl)ccc34)ccc2o1,41.2%
6,COc1ccccc1/C=N\Nc1ccc([N+](=O)[O-])cn1,109%
7,N#Cc1c2cccnc2c2nnc3cc(Cl)c(Cl)cc3n12,-56% (active)
8,O=C(N/N=C/c1ccc(Cl)cc1)c1ccc(Cc2n[nH]c(=O)c3cccnc23)cc1,89.8%
9,COc1cc(-c2cc(-c3nc4ccccc4[nH]3)[nH]n2)cc(OC)c1OC,14.7%
10,Cc1nc(N/N=C/c2cn(-c3ccccc3)nc2-c2cc3ccccc3oc2=O)sc1N=Nc1ccccc1,89.7%
11,CCCn1nc(-c2ccccc2)c2c(-c3ccccc3)onc2c1=O,43.6%
12,CCN(CC)CCOc1ccc(C(=O)/C=C\c2ccc(Cl)cc2Cl)cc1,39.8%
13,O=C1NC(=O)N(Cc2ccccc2)CC1Br (stereo not given),104%
14,Nc1c(C(=O)Nc2cccc3ncccc23)sc2nc3c(cc12)CN(Cc1ccccc1)CC3,31.4%
15,O=C1C(Cl)=C(Nc2ccc(O)cc2)C(=O)N1Cc1ccc(Cl)cc1,5.88% (active)
16,CCCN(CCSSCCNc1nc(N(C)O)nc(N(C)O)n1)c1nc(N(C)O)nc(N(C)O)n1,15.8%
17,COc1cccc(Nc2ncnc3cc(NC(=O)CCl)ccc23)c1,-56% (active)
18,CCOC(=O)C(CC(=O)O)=C(C(=O)OCC)C(=O)OCC,97.1%
19,CN(C)S(=O)(=O)n1cnc([C@@H]2[C@@H]3C(=O)OC[C@@H]3C[C@]23N=CN(Cc2ccccc2)C3=O)c1,97.2%
20,COc1ccccc1/C=C/C(=O)Nc1ccc(F)cc1,105%
